The full ranking holds about 35,000 sequences; the median of “fluorescence intensity (a.u.)” is about 10,000, and the highest 2% start at about 52,000. Many of the other results were omitted from the sample, so the highest values are more common in it than they were.

The assay deals with T1, OsWOX13 (Oryza sativa, UniProt Q5QMM3 1-267).
T1 sequence: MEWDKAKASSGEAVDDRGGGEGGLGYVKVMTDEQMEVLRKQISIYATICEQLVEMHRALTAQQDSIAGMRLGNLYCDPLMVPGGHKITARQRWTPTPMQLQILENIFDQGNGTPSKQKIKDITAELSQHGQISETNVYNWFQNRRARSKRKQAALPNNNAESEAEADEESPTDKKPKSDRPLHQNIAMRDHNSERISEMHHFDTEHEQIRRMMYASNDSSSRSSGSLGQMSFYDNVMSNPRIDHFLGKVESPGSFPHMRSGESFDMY
The assay can be described thus: protein-binding microarray (RPBM); PBS, 2% BSA, 51.3 ng/ul salmon testes DNA, 50 uM zinc acetate, 200 nM TF, 25 C, 1 h; high values mean tight binding. Particulars: protein: recombinant; tags: N-terminal polyhistidine and DsRed monomer fusion (pET32a); label: CyDye5-dUTP incorporated in the synthesized complementary strand; 3' TTTTT single-stranded linker to array surface; dsDNA, one strand shown. In outline:
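A custom Agilent array was converted to double-stranded form by primer extension with Cy5-dUTP and blocked with 2% BSA. Protein at 200 nM in PBS with 2% BSA, salmon testes DNA and 50 µM zinc acetate was applied for 1 h at 25 °C, followed by washing. The proteins were polyhistidine–DsRed N-terminal fusions of transcription factors, expressed in E. coli BL21-CodonPlus and Ni–NTA-purified. The binding signal is per-feature fluorescence intensity (arbitrary units) from an Axon 4000B scanner.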
With “ATACATTAATTTGATGCCCCAATAGAAGCACGCCAATCATCGGAGTCACCTAGTGCAG”, the binding signal was 12000 fluorescence intensity (a.u.).
The same measure for “TGCGTGATTGTTGGGATTATTTTATTAATTGATCCAATGGCGGAGTCACCTAGTGCAG”: 57200 fluorescence intensity (a.u.); for “TTTACAAACACGCAAATTAAAATTTTATTTATACAATTAACGGAGTCACCTAGTGCAG”: 4180 fluorescence intensity (a.u.); for “ATTAATTAATTAACCTCTAACATTTAACTAATGCAGGTAACGGAGTCACCTAGTGCAG”: 56900 fluorescence intensity (a.u.).
The same measure for “TTTAATCACAAGCAAATCAATTAACTCATCCATACTCATCCGGAGTCACCTAGTGCAG”: 24200 fluorescence intensity (a.u.); for “GATAATTTGAACCATAGATTTATCATTCAAAGGCTATAAACGGAGTCACCTAGTGCAG”: 9720 fluorescence intensity (a.u.); for “CCTTAATTAATTAATTTCTAGATCTCAAGAGGGCAACAGACGGAGTCACCTAGTGCAG”: 57200 fluorescence intensity (a.u.).
Next, “CATCTGGCGATTGCATATTAATTTGCATGGCGAAGCTTCCCGGAGTCACCTAGTGCAG”: 5830 fluorescence intensity (a.u.); “TCGTTCTTCATGGTTGGGGCTGATTAGGTTGATGAGATAGCGGAGTCACCTAGTGCAG”: 3850 fluorescence intensity (a.u.); “CTAATTACTATCCATCATGTTTCTGTGGACGCGCGGCTCACGGAGTCACCTAGTGCAG”: 9700 fluorescence intensity (a.u.).
On to “ACGGGGTTGCGGTAATTTTAATTGGGCCGAAATGTGATTCCGGAGTCACCTAGTGCAG”, for which the binding signal was 4130 fluorescence intensity (a.u.).
The same measure for “GCTAATTAATCTATTATTGATTTAGATGTATCGACCAGTTCGGAGTCACCTAGTGCAG”: 53500 fluorescence intensity (a.u.); for “ATAAATTAATCCAGGCGTGATCTCCCGGCGCCCGCACGCGCGGAGTCACCTAGTGCAG”: 7300 fluorescence intensity (a.u.).
The same measure for “CTAATTAGGTCCAGGACATTAAATGGGTTGATTACGTCACCGGAGTCACCTAGTGCAG”: 8450 fluorescence intensity (a.u.).
Turning to “GGTTTAATTAATTAATCGCGCCAACCCAGATGCTAATCAGCGGAGTCACCTAGTGCAG”, the binding signal was 50200 fluorescence intensity (a.u.).
The same measure for “ATGTTCCTATCAGTTGCTAATTATTAGTGTGACATCAATCCGGAGTCACCTAGTGCAG”: 16300 fluorescence intensity (a.u.); for “AATTGGCTTGGCTAATTAATTACTCCATTTGCGAACATGGCGGAGTCACCTAGTGCAG”: 4010 fluorescence intensity (a.u.); for “TCTCATACAATCAACAACCTTAAACACATCAGCTCTAGTACGGAGTCACCTAGTGCAG”: 4160 fluorescence intensity (a.u.).
The same measure for “CGTTTTGTTAAATTAAAATAAATTAACAAGCCCAATTGCACGGAGTCACCTAGTGCAG”: 22300 fluorescence intensity (a.u.); for “CATGACAGCGTGCTTGGATCAACCGCTTTTGTCTTCTCCACGGAGTCACCTAGTGCAG”: 3780 fluorescence intensity (a.u.); for “TCAATCAATTAATTAATTAATCGAATTGTGTTATATCTCTCGGAGTCACCTAGTGCAG”: 51000 fluorescence intensity (a.u.).
The same measure for “ATGTGATTGATTCTGCTGGTGGATTCTCTCTTCGGTTTGCCGGAGTCACCTAGTGCAG”: 62800 fluorescence intensity (a.u.); for “ATGATTGACAAGATGAATCAGCACGCTGTTGGAAAAGGGACGGAGTCACCTAGTGCAG”: 55400 fluorescence intensity (a.u.).
Consider “AACTGATATGTAGGGTATGATTGTAATGAAATTACGATTGCGGAGTCACCTAGTGCAG”, for which the binding signal was 10700 fluorescence intensity (a.u.).
In the case of “ATTGATTTTATTAAGTAACTGTGTGCTAATTAATTGTTCACGGAGTCACCTAGTGCAG”, the binding signal is 28300 fluorescence intensity (a.u.).
The same measure for “ATATTTAATTTGATACTACCTATAAACCGCACAAGCTGCACGGAGTCACCTAGTGCAG”: 16800 fluorescence intensity (a.u.); for “TAGATGAGTTAAATATAATTATTTGTATGTTTTAATAAATCGGAGTCACCTAGTGCAG”: 3630 fluorescence intensity (a.u.); for “GAGCGATTATAAAATTAATTGCTCCGCGGCTTAAGCCGAGCGGAGTCACCTAGTGCAG”: 5680 fluorescence intensity (a.u.).
Next, “GTTTGTGATTAATCTGATTTCGTACTATTAACGTGCAACTCGGAGTCACCTAGTGCAG”: 31300 fluorescence intensity (a.u.); “AAAGGGTTAATTTGTCAAATTTTCGGGCTTTAGTGAAAAGCGGAGTCACCTAGTGCAG”: 12700 fluorescence intensity (a.u.).
Next, “AAAATAAATTTGACTGTGAATATACGTTAACTGGTCATAGCGGAGTCACCTAGTGCAG”: 23100 fluorescence intensity (a.u.); “TGTTGATTTGCTACCCTTCCTTCCGTCCTCAACATTATCACGGAGTCACCTAGTGCAG”: 31600 fluorescence intensity (a.u.).
For “GTGCAAGGATAATTGGTGATTATATTAGTGTATATTTAAGCGGAGTCACCTAGTGCAG”, the binding signal is 18200 fluorescence intensity (a.u.).
The same measure for “GAAATAATTAATCAATTAACGCTGATGTGTGAGCTGCGTACGGAGTCACCTAGTGCAG”: 53800 fluorescence intensity (a.u.); for “AACAATTGATTAGTACAAAATGGTACTTCCTCCGTTTCACCGGAGTCACCTAGTGCAG”: 56600 fluorescence intensity (a.u.).
Regarding “ATTGATGAATGTTGACAAACCTGGTTTGATTTGGAGGGAACGGAGTCACCTAGTGCAG”, the binding signal was 23500 fluorescence intensity (a.u.).
The same measure for “TCTCTTACTCTTGTTGATTGACACCGGTCATCAGTAGTTCCGGAGTCACCTAGTGCAG”: 43200 fluorescence intensity (a.u.).
The same measure for “AGATTAGATTTAGATTAGTCCTATGTGTCTCTTGCCGGGTCGGAGTCACCTAGTGCAG”: 19100 fluorescence intensity (a.u.); for “TTCTGATTAGTTACAACTTGAGTTCACTATTGTCATGATACGGAGTCACCTAGTGCAG”: 37200 fluorescence intensity (a.u.); for “GACTTTAATGATGCTGACACCGGCTTAATTAGTATTGCGGCGGAGTCACCTAGTGCAG”: 8560 fluorescence intensity (a.u.).
Next, “ATTACTATGATTACTATAATGTACCCTCAAAGCGTGTAGACGGAGTCACCTAGTGCAG”: 7510 fluorescence intensity (a.u.).
As to “TGCGTGATTAGCTGATAATACACGTGAATTATGTATGACGCGGAGTCACCTAGTGCAG”, the binding signal was 52800 fluorescence intensity (a.u.).
The same measure for “CACCCAATCACAATCCAACCCACGCCATTGCAACCAAATTCGGAGTCACCTAGTGCAG”: 4130 fluorescence intensity (a.u.); for “ACTCATGCTTACTTGATTGATAGTGGAAGAACCTTTTCTTCGGAGTCACCTAGTGCAG”: 28200 fluorescence intensity (a.u.).
Next, “GTAGTTAATTGTAAACACTGTACTAAGCAGTATACATTTTCGGAGTCACCTAGTGCAG”: 20300 fluorescence intensity (a.u.); “TCTGATTGCAATCATTCTTGAATTCTGATACATATTGGATCGGAGTCACCTAGTGCAG”: 60300 fluorescence intensity (a.u.); “CATAAACTGAAGCTCATAATTGTTTGTGAAATCGTTTATCCGGAGTCACCTAGTGCAG”: 16900 fluorescence intensity (a.u.).

Values taken from paper PMC7819943, “Rice protein-binding microarrays: a tool to detect cis-acting elements near promoter regions in rice”.
